Measurements as given in the OligoGym collection.

These sequences were tested against IL13RA1 (assay: pooled miR-30 sensor sort-seq; sequence = guide strand). Settings: shRNA.
Further: reference of the scale not given here.

Row | Sequence | sensor-assay potency score (higher = more potent)
1 | TAGTAGAGAGTATAGTTAGTGT | -0.663
2 | TTGACTCTTATTCTGACTGTGT | 0.685
3 | TTTCTTATCTTGTTTGTCGCCA | 0.315
4 | TTGCTTCTCATAGATGTCGTAC | -0.044
5 | TTCCATGTCCATATTACTGTGC | -0.274
6 | TTTTCTATCAGCACTACAGAGT | -0.723
7 | TTGTTCAAAACTGGAATCCTTC | -0.391
8 | TTCTTATCTTGTTTGTCGCCAA | -0.0977
9 | TTGACCATTATTTGGACACTGT | 0.157
10 | ATAGACTACAATTTGAGCTGGC | 0.897
11 | TTTGACTCTTATTCTGACTGTG | 0.568
12 | TACAGAGTCGGTTTCCTCCTTG | 0.15

The sequences below were run against IL16 in the same assay as above. Settings: shRNA.

Row | Sequence | sensor-assay potency score (higher = more potent)
13 | TTCATGAAGAATATCCTCCTAC | 0.448
14 | TTTAGGAACAACCTTTTGCTGG | -0.755
15 | TTTCTCCTGATGACAATCGTGA | -0.801
16 | ATCTTCTCCAGTGTCACCGTGC | -0.369
17 | TTCTACAGAAACATCACTGGCT | 0.755
18 | TTCTCCAGTGTCACCGTGCAGA | -0.677
19 | TTTCTAGATCTGCTCCTCCTGC | -0.608
20 | TTCCTTGTGACAATCACAGCTT | 0.571
21 | TTGGTCTCGAAGTTCCCGCAGC | -0.85
